The results in this text go back to PubChem BioAssay.

Values without a mark were called inactive. The source made the active and inactive calls. Unless noted, no stated cut-off is given here; in the data, active means inhibition above about 25%; inactive means the rest.

As a reminder, the inhibition is the relative decrease from the control value, in per cent.

Assay [1] concerns the target Nuclear receptor coactivator 3 (Homo sapiens) (UniProt Q9Y6Q9). Kind of assay: NCOA3 GAL4-fusion reporter inhibition – cell-based, luminescence, quadruplicate, confirmation (AID 588792;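 active means mean inhibition over 43.08%, the solvent-only control mean plus 3 SD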;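 further: 0% = DMSO treated cells and 100% = gossypol at 36 µM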). The note with it: HEK293 GAL4-SRC3 luciferase reporter, at 3.6 µM, active compounds read high. (In general: Reporter assays use an easily measured gene product as a stand-in for the process of interest.)

Assay [2] concerns transactivating tegument protein VP16 (Human herpesvirus 1), Gal4-VP16 luciferase reporter. Kind of assay: repression of VP16-driven luciferase reporter – cell-based, luminescence, high throughput, counter-screen for SRC3 inhibitor project (AID 588794; in the data active means inhibition above about 30%). The note with it: mammalian cells, at 3.6 µM, active compounds read high.
In assay [3] the target is Nuclear receptor coactivator 1 (Homo sapiens) (UniProt Q15788). Kind of assay: NCOA1 GAL4-fusion reporter inhibition – cell-based, luminescence, quadruplicate, confirmation (AID 588820;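 active means mean inhibition above 46.68%, the untreated control wells mean plus 3 SD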;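 further: 0% = DMSO wells and 100% = gossypol 36 µM treated wells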). The note with it: HEK293 GAL4-SRC1 luciferase reporter, at 3.6 µM, active compounds read high.
A short description of assay [4]: repression of VP16-driven luciferase reporter – cell-based, luminescence, high throughput, counter-screen for SRC1 inhibitor project (AID 588824). The note with it: cell-based VP16 transactivation luciferase luminescence; at 3.6 µM; active compounds read high.
A short description of assay [5]: StAR promoter reporter inhibitors, counter-screen for LRH-1 inverse agonist project, cell-based, luminescence, high throughput (AID 651611; in the data active means inhibition above about 28%). The note with it: StAR promoter luciferase reporter counterscreen, at 3.6 µM, active compounds read high. Background: The purpose of a counterscreen is to sort out artefacts and off-target activity.
Assay [6] has as its target Nuclear receptor subfamily 5 group A member 2 (Homo sapiens) (UniProt O00482). Kind of assay: NR5A2 activity suppression in reporter cells – cell-based, luminescence, confirmation (AID 651613; in the data active means inhibition above about 42%;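 further: HEK293T cells co-transfected with LRH-1 and StAR promoter luciferase reporter; 0% = vehicle wells and 100% = parental cells lacking receptor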). The note with it: cell-based LRH-1 luciferase reporter, inverse agonism; at 3.6 µM; active compounds read high.
Assay [7] concerns the target Steroidogenic factor 1 (Homo sapiens) (UniProt Q13285). Kind of assay: inverse agonism at SF1 nuclear receptor – cell-based, luminescence, high throughput, counter-screen for LRH-1 inverse agonist project (AID 651614; in the data active means inhibition above about 44%;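 further: cells cotransfected with StAR promoter reporter and SF1 expression vector; 0% = vehicle on cells with receptor and 100% = vehicle on cells lacking receptor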). The note with it: cell-based SF1 luciferase reporter, at 3.6 µM, active compounds read high.
The nature of assay [8]: compounds suppressing VP16-driven luciferase signal – cell-based, luminescence, high throughput, counter-screen for LRH-1 inverse agonist project (AID 651615; in the data active means inhibition above about 33%). The note with it: Gal4-VP16 luciferase reporter cells, at 3.6 µM, active compounds read high.
Assay [9] deals with transactivating tegument protein VP16 (Human herpesvirus 1). Kind of assay: compounds suppressing VP16-driven luciferase signal – cell-based, luminescence, single concentration, counter-screen for SRC2 inhibitor project (AID 652007; in the data active means inhibition above about 36%). The note with it: cell-based VP16 transactivation luciferase reporter, at 8.9 µM, active compounds read high.
Assay [10] has as its target Nuclear receptor coactivator 2 (Homo sapiens) (UniProt Q15596). Kind of assay: inhibition of GAL4-SRC2 driven luciferase expression – cell-based, luminescence, HEK293, triplicate, confirmation (AID 652008;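 active means mean inhibition above 46.5%, the solvent-only control mean plus 3 SD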;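 further: 0% = DMSO-treated cells and 100% = Gossypol at 36 µM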). The note with it: HEK293 GAL4-SRC2 luciferase reporter, at 8.9 µM, active compounds read high.

Sequence of Nuclear receptor coactivator 2 (Homo sapiens) (Q15596 whole entry, looked up, the tested form may be a part): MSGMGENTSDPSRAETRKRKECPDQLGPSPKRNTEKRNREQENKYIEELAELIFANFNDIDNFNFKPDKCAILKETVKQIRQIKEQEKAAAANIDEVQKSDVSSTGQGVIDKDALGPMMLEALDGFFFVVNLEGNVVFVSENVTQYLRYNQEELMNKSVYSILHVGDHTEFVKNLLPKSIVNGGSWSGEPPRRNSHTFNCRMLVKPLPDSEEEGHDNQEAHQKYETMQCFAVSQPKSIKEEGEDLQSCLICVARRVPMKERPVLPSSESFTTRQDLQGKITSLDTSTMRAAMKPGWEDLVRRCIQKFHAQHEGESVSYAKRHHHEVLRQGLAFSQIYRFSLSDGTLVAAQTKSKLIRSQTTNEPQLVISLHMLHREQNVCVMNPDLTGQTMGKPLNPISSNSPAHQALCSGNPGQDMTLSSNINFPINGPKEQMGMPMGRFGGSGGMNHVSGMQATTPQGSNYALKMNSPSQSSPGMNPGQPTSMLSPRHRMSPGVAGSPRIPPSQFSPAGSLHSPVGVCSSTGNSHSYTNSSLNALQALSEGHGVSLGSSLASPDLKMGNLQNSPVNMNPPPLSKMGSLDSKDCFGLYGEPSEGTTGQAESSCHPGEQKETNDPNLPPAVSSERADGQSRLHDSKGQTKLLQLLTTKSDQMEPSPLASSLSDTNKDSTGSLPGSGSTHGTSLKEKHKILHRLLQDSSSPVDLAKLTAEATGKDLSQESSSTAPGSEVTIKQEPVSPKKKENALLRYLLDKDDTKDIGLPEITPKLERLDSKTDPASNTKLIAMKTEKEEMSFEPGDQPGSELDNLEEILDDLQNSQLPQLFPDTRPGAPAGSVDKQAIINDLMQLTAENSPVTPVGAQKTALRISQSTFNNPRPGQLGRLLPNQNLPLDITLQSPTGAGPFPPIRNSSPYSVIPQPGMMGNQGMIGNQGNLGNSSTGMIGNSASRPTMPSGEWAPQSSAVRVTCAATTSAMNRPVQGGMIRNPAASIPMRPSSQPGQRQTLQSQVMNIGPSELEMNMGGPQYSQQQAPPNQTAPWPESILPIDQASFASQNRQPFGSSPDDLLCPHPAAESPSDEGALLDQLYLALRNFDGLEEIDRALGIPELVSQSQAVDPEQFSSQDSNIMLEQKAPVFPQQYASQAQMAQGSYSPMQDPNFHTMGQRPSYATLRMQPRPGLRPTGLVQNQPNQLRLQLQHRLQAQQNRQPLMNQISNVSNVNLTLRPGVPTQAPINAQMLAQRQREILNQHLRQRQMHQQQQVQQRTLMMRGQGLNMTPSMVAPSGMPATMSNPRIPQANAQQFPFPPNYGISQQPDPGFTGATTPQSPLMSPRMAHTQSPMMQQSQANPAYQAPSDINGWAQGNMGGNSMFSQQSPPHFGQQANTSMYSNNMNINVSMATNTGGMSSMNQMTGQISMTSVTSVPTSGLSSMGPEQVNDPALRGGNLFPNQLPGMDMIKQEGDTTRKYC
Sequence of Nuclear receptor subfamily 5 group A member 2 (Homo sapiens) (O00482 whole entry, looked up): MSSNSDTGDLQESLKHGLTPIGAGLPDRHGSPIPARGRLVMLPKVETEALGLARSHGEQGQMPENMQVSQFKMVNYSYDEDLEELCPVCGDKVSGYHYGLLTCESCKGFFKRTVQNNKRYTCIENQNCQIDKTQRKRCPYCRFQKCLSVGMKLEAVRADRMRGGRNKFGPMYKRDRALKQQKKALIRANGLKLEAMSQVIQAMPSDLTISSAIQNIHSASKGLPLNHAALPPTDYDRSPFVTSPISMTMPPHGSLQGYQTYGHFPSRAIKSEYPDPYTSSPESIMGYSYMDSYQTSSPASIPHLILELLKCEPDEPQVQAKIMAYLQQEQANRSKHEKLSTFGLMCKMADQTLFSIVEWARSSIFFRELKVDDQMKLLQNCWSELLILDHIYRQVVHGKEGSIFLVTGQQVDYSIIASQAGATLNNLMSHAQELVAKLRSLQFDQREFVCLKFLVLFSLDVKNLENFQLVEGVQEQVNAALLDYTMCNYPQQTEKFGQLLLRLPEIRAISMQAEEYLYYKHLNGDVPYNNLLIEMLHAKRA
Sequence of Steroidogenic factor 1 (Homo sapiens) (Q13285 whole entry, looked up, the tested form may be a part): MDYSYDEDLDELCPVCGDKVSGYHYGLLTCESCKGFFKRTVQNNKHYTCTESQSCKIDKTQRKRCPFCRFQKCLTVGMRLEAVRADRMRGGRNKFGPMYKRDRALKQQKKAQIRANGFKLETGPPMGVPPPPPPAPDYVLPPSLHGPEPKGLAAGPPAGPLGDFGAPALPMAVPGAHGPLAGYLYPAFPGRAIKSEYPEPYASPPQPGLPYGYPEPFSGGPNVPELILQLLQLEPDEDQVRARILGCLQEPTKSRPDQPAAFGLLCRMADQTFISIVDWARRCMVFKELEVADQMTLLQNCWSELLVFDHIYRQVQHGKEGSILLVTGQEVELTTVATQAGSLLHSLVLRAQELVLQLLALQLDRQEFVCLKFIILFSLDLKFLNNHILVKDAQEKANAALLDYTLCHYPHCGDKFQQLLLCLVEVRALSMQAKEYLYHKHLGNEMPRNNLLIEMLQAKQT
Sequence of Nuclear receptor coactivator 1 (Homo sapiens) (Q15788 whole entry, looked up, the tested form may be a part): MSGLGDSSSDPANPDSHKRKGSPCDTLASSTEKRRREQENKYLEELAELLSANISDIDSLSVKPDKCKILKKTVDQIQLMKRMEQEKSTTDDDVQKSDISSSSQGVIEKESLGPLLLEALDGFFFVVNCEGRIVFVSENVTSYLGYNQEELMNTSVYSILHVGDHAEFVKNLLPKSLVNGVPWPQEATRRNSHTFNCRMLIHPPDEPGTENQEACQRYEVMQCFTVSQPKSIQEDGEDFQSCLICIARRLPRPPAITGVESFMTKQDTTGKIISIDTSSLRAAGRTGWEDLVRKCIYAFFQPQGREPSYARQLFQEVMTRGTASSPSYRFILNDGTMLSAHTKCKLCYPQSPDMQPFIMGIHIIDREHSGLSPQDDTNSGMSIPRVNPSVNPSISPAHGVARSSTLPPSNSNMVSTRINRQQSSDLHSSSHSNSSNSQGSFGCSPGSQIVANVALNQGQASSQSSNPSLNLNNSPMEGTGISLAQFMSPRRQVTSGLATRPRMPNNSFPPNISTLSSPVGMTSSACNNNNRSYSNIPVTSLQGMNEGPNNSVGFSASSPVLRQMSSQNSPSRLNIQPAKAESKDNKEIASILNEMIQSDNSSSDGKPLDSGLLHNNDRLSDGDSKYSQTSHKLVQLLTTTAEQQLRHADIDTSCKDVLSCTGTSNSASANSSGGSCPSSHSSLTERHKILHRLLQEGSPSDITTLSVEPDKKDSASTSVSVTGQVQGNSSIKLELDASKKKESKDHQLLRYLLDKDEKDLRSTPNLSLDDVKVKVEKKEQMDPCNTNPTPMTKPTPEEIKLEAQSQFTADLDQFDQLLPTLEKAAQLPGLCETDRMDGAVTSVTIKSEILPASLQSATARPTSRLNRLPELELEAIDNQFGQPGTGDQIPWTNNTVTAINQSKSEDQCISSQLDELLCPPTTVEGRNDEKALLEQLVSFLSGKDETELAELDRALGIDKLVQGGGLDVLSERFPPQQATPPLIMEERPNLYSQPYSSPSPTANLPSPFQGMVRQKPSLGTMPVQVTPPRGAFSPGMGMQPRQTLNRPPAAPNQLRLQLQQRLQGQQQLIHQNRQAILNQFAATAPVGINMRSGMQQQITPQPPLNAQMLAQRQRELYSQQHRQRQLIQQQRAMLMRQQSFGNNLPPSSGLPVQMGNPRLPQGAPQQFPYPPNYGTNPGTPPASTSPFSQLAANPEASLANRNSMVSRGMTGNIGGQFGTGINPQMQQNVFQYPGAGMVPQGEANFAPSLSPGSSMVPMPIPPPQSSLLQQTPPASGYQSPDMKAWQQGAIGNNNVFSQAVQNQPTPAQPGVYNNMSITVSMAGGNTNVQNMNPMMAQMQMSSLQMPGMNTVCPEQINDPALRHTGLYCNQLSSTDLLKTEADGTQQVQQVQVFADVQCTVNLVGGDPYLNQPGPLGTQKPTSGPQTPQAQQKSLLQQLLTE

As to `CCOc1cc(CNc2ccc3c(c2)OCCO3)cc(Br)c1OC`, the inhibition was 50.5% (active) in [1]; 29.5% (active) in assay [2]; -15.9% in assay [3]; -7.96% in assay [4]; 39.5% (active) in assay [5]; -55.6% in assay [6]. The inhibition is 23.8% in [7], -1.87% in assay [8], 1.28% in [9] and 48.8% (active) in [10].

On to `O=c1ccc2ccccc2c2ccccc12`, for which the inhibition in assay [1] is 73.2% (active); in assay [2], 70.8% (active); in assay [3], 58.7% (active); in [4], 70% (active); in assay [5], 76.7% (active); in assay [6], 93.6% (active). The inhibition is 90.3% (active) in [7], 88.1% (active) in assay [8], 68.3% (active) in assay [9] and 84.5% (active) in assay [10].

On to `NC(=S)NN=Cc1nccc2c(C(F)(F)C(F)(F)C(F)(F)F)cccc12`, for which the inhibition in [1] is 93.5% (active); in assay [2], 87.2% (active); in assay [3] it was 85.5% (active); in assay [4], 88.5% (active); in assay [5] it was 92.3% (active); in [6], 107% (active). For the same molecule, the inhibition in [7] was 95.6% (active); in [8] it was 82.1% (active); in [9] it was -16.1%; in assay [10] it was 18.2%.

Regarding `O=C(CN1C(=O)c2ccccc2S1(=O)=O)c1ccc(Cl)cc1Cl`, the inhibition in assay [1] is 65.8% (active); in assay [2], 71.5% (active); in assay [3], 8.08%; in assay [4], 62.5% (active); in assay [5], 67.9% (active); in assay [6], 55.3% (active). Further, the inhibition in [7] is 73% (active); in assay [8], 57.4% (active); in assay [9], 81.2% (active); in [10], 83.7% (active).

`COc1ccccc1C(=O)N(CCC1CCCN1C)c1nc2ccccc2s1` (stereo not given): the inhibition in assay [1] was 38.7%; in assay [2], 14.6%; in [3], -24.3%; in assay [4], -21.5%; in assay [5], -41.5%; in assay [6], -79.1%. Moreover, the inhibition was -54.7% in assay [7], -44.3% in assay [8], 11.8% in [9] and 53.8% (active) in [10].

Regarding `O=C(CCCN1C(=O)S/C(=C\c2ccccc2)C1=O)NNC(=O)c1ccccc1O`, the inhibition was 66% (active) in assay [1]; 58.7% (active) in assay [2]; 54.6% (active) in assay [3]; 53.3% (active) in assay [4]; 54.9% (active) in assay [5]; 64% (active) in assay [6]. Moreover, the inhibition is 53.8% (active) in assay [7], 63.8% (active) in assay [8], 89.2% (active) in assay [9] and 92.8% (active) in assay [10].

As to `Nc1nc(F)nc2c1ncn2[C@@H]1O[C@H](CO)[C@@H](O)[C@H]1O`, the inhibition in assay [1] is 98% (active); in assay [2], 93.4% (active); in assay [3] it was 82.7% (active); in [4] it was 94.4% (active); in assay [5], 94.5% (active); in assay [6], 108% (active). Further, the inhibition was 96.2% (active) in assay [7], 98.7% (active) in assay [8], 76.6% (active) in assay [9] and 77.6% (active) in assay [10].

For `CC(C)(C)c1ccc(C(=O)O/N=C(\N)c2ccccc2)cc1`, the inhibition in assay [1] is 74.5% (active); in assay [2], 73.6% (active); in assay [3] it was 61.1% (active); in assay [4] it was 58.3% (active); in [5] it was 61.9% (active); in assay [6], 55% (active). Also, the inhibition was 64.8% (active) in assay [7], 51.1% (active) in assay [8], 76.9% (active) in assay [9] and 87.7% (active) in assay [10].

`CC(C)c1ccc(-n2c(-c3ccccc3)c[n+]3c2CCc2ccccc2-3)cc1`: the inhibition in [1] is 72.4% (active); in [2], 84% (active); in [3], 63.6% (active); in [4], 84.4% (active); in assay [5], 76.3% (active); in [6] it was 108% (active). In addition, the inhibition in assay [7] is 91.6% (active); in assay [8], 90.1% (active); in assay [9] it was 60.1% (active); in assay [10], 71.4% (active).

`O=C(NCc1cccnc1)/C(=C/c1ccc(-c2ccc(Cl)cc2)o1)S(=O)(=O)c1ccccc1`: the inhibition in [1] was 76.5% (active); in [2] it was 62.8% (active); in [3] it was 48.1% (active); in assay [4], 47% (active); in assay [5], 47.5% (active); in assay [6], 79.5% (active). Also, the inhibition in assay [7] is 78.1% (active); in [8], 77.2% (active); in assay [9] it was 70.2% (active); in assay [10], 50.4% (active).

Consider `S=C(Nc1ccccc1)Nc1ccc(OCc2ccc(Cl)cc2Cl)cc1`, for which the inhibition in assay [1] is 46.7% (active); in [2], 25.4%; in assay [3], 43.6%; in [4], 24.4%; in assay [5], 63.4% (active); in assay [6] it was 72.3% (active). Besides, the inhibition in assay [7] is 59.5% (active); in [8] it was 39.4% (active); in assay [9], 83.7% (active); in assay [10], 93.9% (active).

Turning to `COc1cc2cc(C(=O)Nc3ccc4c(c3)OCCO4)[nH]c2cc1OC`, the inhibition is 27.4% in [1]; -26.5% in [2]; -2.55% in assay [3]; -48.8% in assay [4]; -32.3% in assay [5]; -49.1% in assay [6]. Moreover, the inhibition in [7] is -20.5%; in assay [8], -35.9%; in [9], -41.9%; in assay [10] it was 38.2%.

For `COc1ccc(C[C@H](N)C(=O)N[C@H]2[C@@H](O)[C@H](n3cnc4c(N(C)C)ncnc43)O[C@@H]2CO)cc1`, the inhibition in assay [1] was 97% (active); in assay [2] it was 94.2% (active); in assay [3], 89.3% (active); in assay [4], 91.8% (active); in assay [5], 97% (active); in [6], 111% (active). Moreover, the inhibition in assay [7] is 99.4% (active); in assay [8], 99.4% (active); in [9] it was 91% (active); in assay [10], 92.4% (active).

With `CCCc1ccc(C(=O)O/N=C(\N)c2ccccn2)cc1`, the inhibition in assay [1] was 16.8%; in assay [2], -24.7%; in [3] it was -82.5%; in [4], -63.2%; in assay [5] it was -12.5%; in assay [6] it was -85.8%. Besides, the inhibition was 2.79% in assay [7], -41.9% in assay [8], -18.6% in assay [9] and 31.1% in assay [10].
